# Only some compounds are listed: those with a hit (about 6.7% of all), similar ones and a draw of the others.
# T cruzi growth-1: blocks T. cruzi growth in NIH3T3 culture; T. cruzi beta-gal in NIH3T3, GalScreen luminescence, 90 h; inhibition, % at 8.34 µM; hit rate 5.9% among 77,000;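 active = mean inhibition above about 93%, with at least 55% of replicates each passing it, limit read from the data, passing the limit was not always enough; inconclusive = only one of those two conditions holds; inactive = neither condition holds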
# Pf Dd2 inh: blocks growth of Plasmodium falciparum Dd2 parasites; hit rate 2.3% among 94,000; activity change, % at 10 µM; P. falciparum Dd2 growth, SYBR Green, 72 h; active compounds read low; in the data active = activity change below about -80%; inconclusive = no clear call, values can overlap the other calls
# C diff growth: blocks growth of Clostridium difficile. Clostridium difficile clinical isolate growth, OD600, 24 h; active compounds read low. growth activity, negative = inhibition, % at 16 µg/mL (by protocol). hit rate 0.25% among 86,000. AID 1259249;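 active = mean growth activity at or below -80% and every replicate also at or below -80%; inconclusive = mean at or below -80% but some replicate above -80%; inactive = mean growth activity above -80%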;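 also: 0% = DMSO wells and -100% = levofloxacin 16 µg/mL wells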
# T cruzi growth-2: inhibitors of T. cruzi proliferation. shares compounds with T cruzi growth-1. T. cruzi beta-gal in NIH3T3, GalScreen luminescence, 90 h. inhibition, % at 8.35 µM. hit rate 72% among 5,600;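 active = mean replicate inhibition above about 95% and at least 55% of replicates individually reaching it, limit read from the data; inconclusive = only one of the two criteria is met; inactive = neither criterion is met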
# T cruzi growth-3: Trypanosoma cruzi proliferation inhibition; shares compounds with T cruzi growth-1; T. cruzi beta-gal in NIH3T3, GalScreen luminescence, 90 h; inhibition, % at 2.09 µM; hit rate 21% among 5,600;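 active = mean inhibition above about 95%, with at least 55% of replicates also reaching it, limit read from the data; inconclusive = meets just one of the two conditions; inactive = meets neither condition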;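 also: plate controls were neutral control median for no effect and positive control median for full effect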
# 3T3 cytotox: NIH/3T3 (mouse) viability loss. NIH/3T3 viability, CellTiter-Glo ATP luminescence, 90 h. hit rate 14% among 5,600. cytotoxicity (signal decrease), % at 8.35 µM. shares compounds with T cruzi growth-1;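 active = mean signal decrease across replicates above about 35% based on untreated-well scatter, with enough replicates individually passing, limit read from the data; inconclusive = no rule stated though some were filed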;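 also: 0% = median of neutral control wells and 100% = median of positive control wells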
# 3T3 cytotox 2: kills mouse NIH/3T3 fibroblasts | shares compounds with T cruzi growth-1 | NIH/3T3 viability, CellTiter-Glo ATP luminescence, 90 h | inhibition, % at 24.9 µM | hit rate 56% among 5,600;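 active = mean loss of cell viability signal at or above a set limit, and enough replicates individually reaching it; inconclusive = meets only the mean limit or only the replicate share; inactive = meets neither condition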;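 also: 0% = median of neutral control wells and 100% = median of positive control wells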
# * marks the source's active call; other numbers are inactive results; ? = inconclusive; nt = not tested or not shown.
SMILES,T cruzi growth-1,Pf Dd2 inh,C diff growth,T cruzi growth-2,T cruzi growth-3,3T3 cytotox,3T3 cytotox 2
CC=Cc1ccc2n(c1=O)C[C@@H]1[C@@H](CO)[C@H](C(=O)NCc3ccccn3)[C@H]2N1CC1CC1 (mixture of isomers),60.5,1.0,-3.7,nt,nt,nt,nt
CS(=O)(=O)N1[C@H](C#N)[C@H](c2ccc(C#CC3CCCC3)cc2)[C@@H]1CO,99.1*,-24.3,-4.1,102.9*,89.4,19.6,34.6*
C[C@@H]1CCCCO[C@@H](CN(C)Cc2ccncc2)[C@H](C)CN([C@@H](C)CO)C(=O)c2cc(NC(=O)Nc3cccc4ccccc34)ccc2O1,105.9,23.9,8.7,nt,nt,nt,nt
CO[C@@H]1CN(C)C(=O)c2cc(NC(C)=O)ccc2OC[C@@H](C)NC[C@@H]1C,-2.5,13.7,0.4,nt,nt,nt,nt
CC=Cc1ccc2n(c1=O)C[C@H]1[C@H](CO)[C@@H](C(=O)N3CCc4ccccc4C3)[C@@H]2N1CCC (mixture of isomers),102.9*,-8.4,-0.7,77.4,5.7,-19.8,12.3
C[C@H]1CN([C@@H](C)CO)S(=O)(=O)c2ccc(-c3ccncc3)cc2O[C@@H]1CN(C)C(=O)Nc1ccc(C(F)(F)F)cc1,102.1*,-63.0,1.0,104.3*,85.4,28.8,78.8*
C[C@@H]1CN([C@@H](C)CO)C(=O)c2cc(C3=CCCC3)cnc2O[C@H]1CN(C)C(=O)Nc1ccc(C(F)(F)F)cc1,98.6*,-15.3,-9.1,102.1*,55.6,21.2,6.2
CCNC(=O)C[C@@H]1CC[C@H]2[C@@H](COC[C@H](O)CN2C(=O)Nc2ccc(C(F)(F)F)cc2)O1,-21.9,3.2,66.9,nt,nt,nt,nt
CCC(=O)Nc1ccc2c(c1)OC[C@@H](C)N(C(=O)Cc1cccnc1)C[C@@H](C)[C@@H](OC)CN(C)C2=O,12.2,15.1,nt,nt,nt,nt,nt
O=C(Nc1ccc(Cl)cc1)N1C[C@H]2[C@@H](c3ccccc31)[C@@H](CO)N2CC1CCCCC1,108.8*,-0.9,5.3,105.7*,90.6,6.9,103.5*
O=C(C[C@@H]1CC[C@H]2NC[C@H](O)COC[C@@H]2O1)Nc1ccccc1,0.5,12.2,nt,nt,nt,nt,nt
C[C@H](CO)N1C[C@H](C)[C@H](CN(C)C(=O)CCC(F)(F)F)OCCCC[C@H](C)Oc2ccc(NC(=O)CCCN(C)C)cc2C1=O,-55.7,80.4,4.3,nt,nt,nt,nt
COc1ccccc1NC(=O)N[C@H]1C=C[C@@H](CC(=O)N[C@H](C)c2ccccc2)O[C@H]1CO,-41.5,5.4,nt,nt,nt,nt,nt
C[C@@H]1CCCCO[C@@H](CN(C)Cc2ccc3c(c2)OCO3)[C@H](C)CN([C@H](C)CO)C(=O)c2cc(NS(=O)(=O)c3ccc(F)cc3)ccc2O1,83.0,-55.0,nt,nt,nt,nt,nt
CN(C)C(=O)C[C@H]1C[C@@H]2c3cc(NC(=O)C4CCC4)ccc3O[C@@H]2[C@H](CO)O1,28.5,19.9,-0.8,nt,nt,nt,nt
CCCN(C)C[C@H]1OCCCC[C@@H](C)Oc2ccc(NS(=O)(=O)c3ccc(Cl)cc3)cc2C(=O)N([C@H](C)CO)C[C@@H]1C,84.8,-13.6,-2.6,nt,nt,nt,nt
CC(C)C#Cc1ccc([C@H]2[C@H](CO)N3C(=O)CN(C(=O)Cc4ccccc4)C[C@@H]23)cc1,nt,-13.6,-1.6,nt,nt,nt,nt
N#Cc1cccc(-c2ccc3c(c2)[C@@H]2[C@@H](CCN2C(=O)c2ccncc2)[C@@H](CO)N3)c1,103.2*,-61.1,-3.4,97.4*,7.9,3.2,7.8
CCCNC(=O)C[C@H]1CC[C@@H]2[C@@H](COc3ccc(NC(=O)c4cccc(OC)c4)cc3C(=O)N2C)O1,-76.3,-14.4,-0.2,nt,nt,nt,nt
N#C[C@@H]1[C@@H](c2ccc(C#Cc3ccccc3F)cc2)[C@H](CO)N1C(=O)C1CC1,104.2*,-25.9,-7.6,103.4*,93.1,9.9,18.8
C[C@@H]1CCCCO[C@@H](CN(C)Cc2ccc(Cl)c(Cl)c2)[C@H](C)CN([C@H](C)CO)C(=O)c2cc(NS(=O)(=O)c3cccs3)ccc2O1,?,-74.0,-5.8,109.1*,113.3*,-30.0,106.6*
C[C@@H]1CCCCO[C@H](CN(C)C(=O)Nc2cccc3ccccc23)[C@H](C)CN([C@H](C)CO)C(=O)c2cc(NS(C)(=O)=O)ccc2O1,11.1,-59.4,3.3,nt,nt,nt,nt
CC(=O)N(C)C[C@H]1Oc2cc(-c3ccc(F)cc3)ccc2S(=O)(=O)N([C@@H](C)CO)C[C@@H]1C,8.3,-6.7,-1.1,nt,nt,nt,nt
COc1ccc(NC(=O)Nc2ccc3c(c2)C(=O)N([C@@H](C)CO)C[C@@H](C)[C@H](CN(C)S(=O)(=O)c2ccc(C)cc2)OCCCC[C@@H](C)O3)cc1,93.2,-67.4,nt,nt,nt,nt,nt
CCc1csc(N2[C@H](CO)[C@@H](c3ccc(-c4ccc(F)cc4)cc3)[C@@H]2C#N)n1,103.1*,2.4,8.0,102.2*,52.9,18.2,102.8*
SMILES,T cruzi growth-1,Pf Dd2 inh,C diff growth,T cruzi growth-2,T cruzi growth-3,3T3 cytotox,3T3 cytotox 2
C[C@@H]1CN([C@@H](C)CO)S(=O)(=O)c2ccc(C3=CCCCC3)cc2O[C@@H]1CN(C)CC1CC1,51.2,-50.4,nt,nt,nt,nt,nt
N#C[C@@H]1[C@@H](c2ccc(-c3cccc(F)c3)cc2)[C@H](CO)N1c1nc(-c2ccccc2)cs1,nt,-12.4,10.6,nt,nt,nt,nt
COc1ccc(NC(=O)N2[C@@H]3CNC[C@H]2C3c2ccc(-c3cccc(OC)c3)cc2)cc1 (stereo partly specified),nt,4.2,48.9,nt,nt,nt,nt
COc1ccc(NC(=O)Nc2ccc3c(c2)C(=O)N([C@H](C)CO)C[C@H](C)[C@H](CN(C)C(=O)Nc2ccc(C(F)(F)F)cc2)OCCCC[C@H](C)O3)cc1,?,25.9,-6.1,108.6*,98.7*,5.0,6.9
O=C(C[C@H]1CC[C@@H]2[C@H](COC[C@H](O)CN2Cc2cccc(C(F)(F)F)c2)O1)NCc1ccccc1,36.9,-2.2,7.5,nt,nt,nt,nt
C[C@@H]1CCCCO[C@@H](CN(C)C(=O)Nc2ccccc2)[C@@H](C)CN([C@@H](C)CO)C(=O)c2cc(NC(=O)Nc3cccc4ccccc34)ccc2O1,nt,?,-2.3,nt,nt,nt,nt
COc1cccc(S(=O)(=O)Nc2ccc3c(c2)OC[C@@H](C)N(Cc2cc(F)ccc2F)C[C@@H](C)[C@H](OC)CN(C)C3=O)c1,102.5*,-50.0,nt,106.9*,47.1,-15.6,-23.0
C[C@@H]1CN([C@H](C)CO)C(=O)c2cc(C#CCN(C)C)cnc2O[C@H]1CN(C)C,nt,54.4,-5.6,nt,nt,nt,nt
CC(=O)N1CCCCN2[C@H](CO)[C@H](c3ccc(-c4cccc(C)c4)cc3)[C@H]2C1,60.8,9.7,-5.9,nt,nt,nt,nt
COc1ccc(NC(=O)O[C@H]2[C@H](OC(=O)Nc3ccc4c(c3)OCO4)[C@H](OC(=O)Nc3ccc4c(c3)OCO4)[C@@H](OC)O[C@@H]2CO)cc1,nt,nt,13.8,nt,nt,nt,nt
C[C@H](CO)N1C[C@H](C)[C@H](CN(C)C(=O)c2ccccc2)Oc2cc(C3=CCCCC3)ccc2S1(=O)=O,102.8*,-37.4,4.4,101.4*,69.0,29.6,64.1*
